From PubChem BioAssay (Tox21)
Results filed as inconclusive are left out. Some structures have more than one record in an assay (separate samples or runs), and their calls can disagree. The source made the active and inactive calls. Unless noted, calls come from the whole dose curve; as a rule, active = well fitted curve in the direction sought with a large enough effect in the repeat runs; inconclusive = weak or mixed curves; inactive = no such curve, though single readings can be large; an effect the other way counts as inactive or inconclusive.

How the values were obtained:
[1] = qHTS assay to identify small molecule antagonists of the estrogen related receptor (ERR) signaling pathway from Tox21 library - cell viability counter screen (AID 1224834); note: nearly all actives have a fitted effect of over 30% in size; note: potency is the fitted concentration of half-maximal effect
How it was run: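 Viability readout (CellTiter-Fluor fluorescence, 30 min at 37 C) multiplexed with the ERR assay; cells treated 17.5 h at 37 C with compounds delivered in DMSO.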

[2] = molecular target: Luciferin 4-monooxygenase (Photinus pyralis) (UniProt P08659); experiment: qHTS assay to identify small molecule inhibitors of firefly luciferase (AID 1224835); note: nearly all actives have a fitted effect of over 25% in size; note: potency is the fitted concentration of half-maximal effect
How it was run: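 Quantitative HTS format; KM concentrations of both substrates. Purified P. pyralis FLuc activity quantified from luminescence images.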

[3] = qHTS assay to identify small molecule agonists of the constitutive androstane receptor (CAR) signaling pathway - cell viability counter screen (AID 1224836); note: nearly all actives have a fitted effect of over 45% in size; note: potency is the fitted concentration of half-maximal effect
How it was run: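 HepG2 cells stably carrying hCAR and a CYP2B6-2.2kb reporter were plated 4 h, then given compounds at 15 concentrations plus PK11195 (final 0.75 uM). After 23 h at 37 C, viability was read by CellTiter-Fluor fluorescence.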

[4] = qHTS assay to identify small molecule antagonists of the constitutive androstane receptor (CAR) signaling pathway - cell viability counter screen (AID 1224837); note: nearly all actives have a fitted effect of over 45% in size; note: potency is the fitted concentration of half-maximal effect
How it was run: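 Fluorescence from CellTiter-Fluor served as the viability signal. Human hepatoma HepG2 cells stably bearing hCAR and CYP2B6-2.2kb received compound plus CITCO (50 nM final) for 23 hr.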

[5] = molecular target: Nuclear receptor subfamily 1 group I member 3 (Homo sapiens) (UniProt Q14994); experiment: qHTS assay to identify small molecule antagonists of the constitutive androstane receptor (CAR) signaling pathway (AID 1224838); note: nearly all actives have a fitted effect of over 40% in size
How it was run: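 Quantitative HTS in double-stable HepG2-CYP2B6-hCAR cells. After 4 h plating, cells get compound (15 concentrations) and CITCO at 50 nM final, incubate 24 h at 37 C, then ONE-Glo luminescence is read.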

[6] = molecular target: Nuclear receptor subfamily 1 group I member 3 (Homo sapiens) (UniProt Q14994); experiment: qHTS assay to identify small molecule agonists of the constitutive androstane receptor (CAR) signaling pathway (AID 1224839); note: nearly all actives have a fitted effect of over 15% in size; note: potency is the fitted concentration of half-maximal effect
How it was run: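 HepG2 cells stably expressing hCAR and a CYP2B6-2.2kb luciferase reporter were treated with compounds at 15 concentrations plus 0.75 uM PK11195 (final) for 24 h at 37 C; luminescence was read after ONE-Glo addition.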

[7] = qHTS assay to identify small molecule antagonists of the estrogen related receptor signaling pathway with the pleiotropic PPARgamma coactivator (PGC) from Tox21 10K library - cell viability counter screen (AID 1224840; active = well fitted cell-killing curve with a large enough effect in the repeat runs, not every such curve was filed as active; note: nearly all actives have a fitted effect of over 40% in size; note: potency is the fitted concentration of half-maximal effect)
How it was run: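 Compounds in DMSO, alongside positive and negative controls, were pinned onto PGC/ERR cells (2,000 per well). Exposure lasted 17.5 hours at 37 C, followed by a 30-minute CellTiter-Fluor incubation and fluorescence reading.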

[8] = qHTS assay to identify small molecule agonists of the estrogen related receptor signaling pathway with the pleiotropic PPARgamma coactivator (PGC) from Tox21 10K library (AID 1224842); note: nearly all actives have a fitted effect of over 15% in size; note: potency is the fitted concentration of half-maximal effect
How it was run: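 PGC/ERR reporter cells (NTP line) were seeded 2,000 per well, rested 6 h at 37 C/5% CO2, then pin-dosed with compounds in DMSO for 18 h at 37 C; luciferase read by One-Glo luminescence after 30 min at room temperature.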

[9] = qHTS assay to identify small molecule antagonists of the estrogen related receptor signaling pathway with the pleiotropic PPARgamma coactivator (PGC) from Tox21 10K library (AID 1224841; call rule not given here; note: actives are mostly falling curves and most rising ones were filed inactive; nearly all actives have a fitted effect of over 50% in size; note: potency is the fitted concentration of half-maximal effect)
How it was run: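 Compound exposure ran 18 hours at 37 C in PGC/ERR cells (2,000/well) that had first rested 6 hours in a 37 C/5% CO2 incubator. Luciferase activity was then detected with One-Glo after a 30-minute room-temperature step.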

Measured: Potency

Nuclear receptor subfamily 1 group I member 3 (Homo sapiens), sequence (Q14994 whole entry, looked up): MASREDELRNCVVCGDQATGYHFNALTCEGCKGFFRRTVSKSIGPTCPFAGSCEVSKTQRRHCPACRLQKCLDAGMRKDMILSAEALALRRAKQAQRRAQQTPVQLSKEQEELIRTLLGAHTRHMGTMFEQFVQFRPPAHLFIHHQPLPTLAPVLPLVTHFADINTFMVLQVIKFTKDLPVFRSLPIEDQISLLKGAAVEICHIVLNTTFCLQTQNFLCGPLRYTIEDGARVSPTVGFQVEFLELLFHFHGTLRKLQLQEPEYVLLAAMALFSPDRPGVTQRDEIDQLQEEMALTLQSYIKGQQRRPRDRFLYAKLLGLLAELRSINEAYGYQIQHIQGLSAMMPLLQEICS
Luciferin 4-monooxygenase (Photinus pyralis), sequence (P08659 whole entry, looked up): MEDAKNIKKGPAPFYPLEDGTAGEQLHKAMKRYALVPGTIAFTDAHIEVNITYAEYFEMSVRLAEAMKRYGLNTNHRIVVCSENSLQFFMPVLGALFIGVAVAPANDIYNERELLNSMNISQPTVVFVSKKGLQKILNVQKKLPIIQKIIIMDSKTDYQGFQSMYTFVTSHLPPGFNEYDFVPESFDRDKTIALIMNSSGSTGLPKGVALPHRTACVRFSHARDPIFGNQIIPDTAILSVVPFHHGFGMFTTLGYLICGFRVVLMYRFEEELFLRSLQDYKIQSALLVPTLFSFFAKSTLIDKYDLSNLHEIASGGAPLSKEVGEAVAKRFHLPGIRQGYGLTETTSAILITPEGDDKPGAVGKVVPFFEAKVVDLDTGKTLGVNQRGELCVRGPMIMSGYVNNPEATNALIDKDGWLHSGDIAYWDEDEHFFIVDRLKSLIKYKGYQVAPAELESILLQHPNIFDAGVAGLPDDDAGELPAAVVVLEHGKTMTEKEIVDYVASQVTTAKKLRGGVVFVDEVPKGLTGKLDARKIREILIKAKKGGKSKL

C=C1c2cccc(O)c2C(O)=C2C(=O)[C@]3(O)C(O)=C(C(N)=O)C(=O)[C@@H](N(C)C)[C@@H]3[C@@H](O)[C@H]12
not listed: [9]
inactive: all other assays above

CC(C)=CC(=O)C=C(C)C
not listed: [6]
inactive: all other assays above

CN1C(=O)OC(C)(C)C1=O
not listed: [6]
inactive: all other assays above

C[C@]12CC[C@@H]3c4ccc(O)cc4CC[C@H]3[C@@H]1CC[C@@H]2OC(=O)CCC1CCCC1
61.1 µM (active) and inactive: [1] | [7]
not listed: [6]
inactive: all other assays above

CCCCC(CC)COP(=O)(O)O (stereo unspecified)
not listed: [6] | [8] | [9]
inactive: all other assays above

CCCCCCCCOc1ccc(C(=O)O)cc1
active: [2] 31.4 µM
inactive: [1] | [3] | [4] | [5] | [7]

Nc1ccc(N=Nc2ccccc2)c(N)c1
active: [1] 26.7 µM | [2] 2.47 µM | [3] 30 µM | [4] 53.3 µM | [7] 26.7 µM

C[C@@H]1CN(CCCn2c3ccccc3c3ccccc32)C[C@H](C)N1
active: [1] 29.8 µM | [3] 29.8 µM | [4] 26.6 µM | [6] 2.11 µM | [7] 26.6 µM
inactive: [2] | [8]

O=C1Cc2cc(Cl)ccc2N1
not listed: [6]
inactive: all other assays above

CC(C)=CCC/C(C)=C/CC/C(C)=C/C(=O)OCC(=O)[C@@]1(O)CC[C@H]2[C@@H]3CCC4=CC(=O)C=C[C@]4(C)[C@H]3[C@@H](O)C[C@@]21C
active: [1] 29.8 µM
not listed: [6] | [9]
inactive: all other assays above

C=C1C[C@@]23CC[C@H]4[C@@](C)(CCC[C@@]4(C)C(=O)O[C@@H]4O[C@H](CO)[C@@H](O)[C@H](O)[C@H]4O)[C@@H]2CC[C@]1(O[C@@H]1O[C@H](CO)[C@@H](O)[C@H](O[C@@H]2O[C@H](CO)[C@@H](O)[C@H](O)[C@H]2O)[C@H]1O[C@@H]1O[C@H](CO)[C@@H](O)[C@H](O)[C@H]1O)C3
not listed: [6] | [9]
inactive: all other assays above

C=C1CCC2CC1C2(C)C (stereo unspecified)
inactive: [1] | [2] | [3] | [4] | [7]

CC(C)=CCC/C(C)=C/CC/C(C)=C/CCC(=O)OC/C=C(\C)CCC=C(C)C
not listed: [6] | [9]
inactive: all other assays above

CCCCN1CCCC1C(=O)Nc1c(C)cc(C)cc1C (stereo unspecified)
not listed: [6] | [8] | [9]
inactive: all other assays above

O=c1cc(-c2ccccc2)oc2ccc3ccccc3c12
active: [2] 0.0356 µM | [8] 0.243 µM
not listed: [6]
inactive: all other assays above

CCC(OCCCOC)OC(C)=O (stereo unspecified)
inactive: [1] | [2] | [3] | [4] | [7]

c1ccc2sc(SN(C3CCCCC3)C3CCCCC3)nc2c1
not listed: [6] | [8] | [9]
inactive: all other assays above

CCCCOc1ccc(OCCCN2CCOCC2)cc1
not listed: [6] | [8] | [9]
inactive: all other assays above

Cc1cc(O)ccc1O
active: [1] 61.8 µM | [7] 61.8 µM
not listed: [6] | [9]
inactive: all other assays above

CN1CCCC(n2nc(Cc3ccc(Cl)cc3)c3ccccc3c2=O)CC1 (stereo unspecified)
active: [1] 29.8 µM | [3] 23.7 µM | [4] 16.8 µM
inactive: [2] | [6] | [7] | [8]

O=[N+]([O-])c1cc(C2CCCCC2)c(O)c([N+](=O)[O-])c1
inactive: [6] | [8]
active: [1] 12.2 µM | [2] 39.8 µM | [3] 12.2 µM | [4] 15.3 µM | [7] 12.2 µM | [9] 4.84 µM

OC1(c2ccccc2)CCNCC1
not listed: [6]
inactive: all other assays above

Nc1ncnc2c1ncn2[C@H]1CC[C@@H](CO)O1
not listed: [6] | [8] | [9]
inactive: all other assays above

Cc1cc(C)cc(N)c1
not listed: [6] | [8] | [9]
inactive: all other assays above

CC(=O)OCCN(CCOC(C)=O)c1ccc(N=Nc2ccc([N+](=O)[O-])cc2C#N)cc1
inactive: [3] | [4] | [5] | [8]
active: [1] 48.6 µM | [2] 35.6 µM | [7] 48.6 µM

CCCCCCCCN
not listed: [6] | [8] | [9]
inactive: all other assays above

CC/C=C1/OC(=O)c2ccccc21
not listed: [6] | [9]
inactive: all other assays above

O=C1c2ccccc2C(=O)C1c1nc2ccccc2c(Br)c1O
inactive: [1] | [3] | [4] | [7]
active: [2] 17.8 µM

Cc1ccc(Cl)c(Nc2ccccc2C(=O)O)c1Cl
inactive: [1] | [2] | [3] | [4] | [7]

COc1ncnc(NS(=O)(=O)c2ccc(N)cc2)c1OC
not listed: [6] | [9]
inactive: all other assays above

O=C(/C=C/c1ccccc1)OCCc1ccccc1
inactive: [1] | [3] | [4] | [5] | [7]
active: [2] 4.48 µM
